Source: the supplement of paper PMC8371130
Structures can show the parent of a compound that is named as a salt.

The molecules below were run on HL-1 (assay: relative cell viability (CellTiter-Glo) vs DMSO control (% of DMSO control); higher = more viable cells). Settings: oxygen condition: hypoxia 48 h (1% O2) + reoxygenation 24 h; 40 nM.
Method in brief: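 HL-1 mouse atrial cardiomyocytes were plated in 384-well plates at 1000 cells per well together with compounds at 40, 200, 1000 or 5000 nM in 0.01% DMSO. One day later, cells went to a hypoxic workstation (1% O2) for 48 h, then were reoxygenated for 24 h in a normal incubator, or stayed in normoxia for the same time. Cell viability was read by CellTiter-Glo luminescence and normalised to vehicle-treated control cells.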
Work on `Cc1onc(-c2ccccc2)c1C(=O)N[C@@H]1C(=O)N2[C@@H]1SC(C)(C)[C@@H]2C(=O)O` [Oxacillin sodium monohydrate] yielded a relative cell viability of 104.
Molecule `O=C(CCCCCCC(=O)Nc1ccccc1)NO` [Vorinostat] has a relative cell viability of 101.
With `CC1CCc2c(N3CCC(O)CC3)c(F)cc3c(=O)c(C(=O)O)cn1c23` (centres undefined) [Nadifloxacin] the relative cell viability was 103.
In the case of `CCN(CCCc1ccccc1)CCCc1ccccc1` [Alverine Citrate], the relative cell viability is reported as 107.
Work on `CC(=O)O[C@H]1C[C@@H]2CC[C@@H]3[C@H](CC[C@@]4(C)[C@H]3C[C@H]([N+]3(C)CCCCC3)[C@@H]4OC(C)=O)[C@@]2(C)C[C@@H]1N1CCCCC1` [Vecuronium Bromide] yielded a relative cell viability of 112.
`CNCCC(Oc1ccc(C(F)(F)F)cc1)c1ccccc1` (centres undefined) [Fluoxetine  HCl] was tested, and the relative cell viability was 103.
`CCCNC(C)C(=O)Nc1ccccc1C` (centres undefined) [Prilocaine] showed a relative cell viability of 96.7.
For `Cc1c(N(C)C)c(=O)n(-c2ccccc2)n1C` [Amidopyrine], the relative cell viability was 107.
`CCCCN1CCCCC1C(=O)Nc1c(C)cccc1C` (centres undefined) [Bupivacaine hydrochloride] gave a relative cell viability of 107.
`O=C1c2c(O)ccc(O)c2C(=O)c2c(NCCNCCO)ccc(NCCNCCO)c21` [Mitoxantrone Hydrochloride] showed a relative cell viability of 4.78.
`CO[C@H]1C[C@@H]2CC[C@@H](C)[C@@](O)(O2)C(=O)C(=O)N2CCCC[C@H]2C(=O)O[C@H]([C@H](C)C[C@@H]2CC[C@@H](OC(=O)C(C)(CO)CO)[C@H](OC)C2)CC(=O)[C@H](C)/C=C(\C)[C@@H](O)[C@@H](OC)C(=O)[C@H](C)C[C@H](C)/C=C/C=C/C=C/1C` [Temsirolimus] gave a relative cell viability of 70.7.
Molecule `C[C@@H]1C[C@H]2[C@@H]3C[C@H](F)C4=CC(=O)C=C[C@]4(C)[C@@]3(F)[C@@H](O)C[C@]2(C)[C@@]1(O)C(=O)CO` [Flumethasone] has a relative cell viability of 105.
`C#C[C@]1(OC(C)=O)CC[C@H]2[C@@H]3CCC4=C[C@@H](OC(C)=O)CC[C@@H]4[C@H]3CC[C@@]21C` [Ethynodiol diacetate] was tested, and the relative cell viability was 97.7.
`CS(=O)(=O)c1ccc(C2=C(c3ccccc3)C(=O)OC2)cc1` [Rofecoxib] was tested, and the relative cell viability was 104.
Work on `NS(=O)(=O)c1cc2c(cc1Cl)N=C(CSCc1ccccc1)NS2(=O)=O` [Benzthiazide] yielded a relative cell viability of 103.
In the case of `CC[C@H]1OC(=O)[C@H](C)[C@@H](O[C@H]2C[C@@](C)(OC)[C@@H](O)[C@H](C)O2)[C@H](C)[C@@H](O[C@@H]2O[C@H](C)C[C@H](N(C)C)[C@H]2O)[C@](C)(O)C[C@@H](C)/C(=N\OCOCCOC)[C@H](C)[C@@H](O)[C@]1(C)O` [Roxithromycin], the relative cell viability is reported as 101.
Work on `CC1=C(/C=C/C(C)=C/C=C/C(C)=C/C(=O)O)C(C)(C)CCC1` [Tretinoin] yielded a relative cell viability of 113.
`CCOC(=O)OC(C)OC1=C(C(=O)Nc2ccccn2)N(C)S(=O)(=O)c2ccccc21` (centres undefined) [Ampiroxicam] gave a relative cell viability of 110.
`CC(O)(P(=O)(O)O)P(=O)(O)O` [Etidronate] was tested, and the relative cell viability was 95.8.
For `COC(=O)[C@H](c1ccccc1Cl)N1CCc2sccc2C1` [Clopidogrel], the relative cell viability was 105.
In the case of `C[C@H](CCC(=O)O)[C@H]1CC[C@H]2[C@@H]3[C@@H](O)C[C@@H]4C[C@H](O)CC[C@]4(C)[C@H]3CC[C@]12C` [Ursodiol], the relative cell viability is reported as 103.
`C[C@@H](O[C@H]1OCCN(Cc2nn(P(=O)(O)O)c(=O)[nH]2)[C@H]1c1ccc(F)cc1)c1cc(C(F)(F)F)cc(C(F)(F)F)c1` [Fosaprepitant dimeglumine] gave a relative cell viability of 104.
Work on `CC(=O)Oc1ccc(C(c2ccc(OC(C)=O)cc2)c2ccccn2)cc1` [Bisacodyl] yielded a relative cell viability of 103.
Work on `Cc1cc(N)c2ccccc2[n+]1CCCCCCCCCC[n+]1c(C)cc(N)c2ccccc21` [Dequalinium chloride] yielded a relative cell viability of 101.
Work on `CC1CNc2c(cccc2S(=O)(=O)N[C@@H](CCCNC(=N)N)C(=O)N2CC[C@@H](C)C[C@@H]2C(=O)O)C1` (some centres undefined) [Argatroban] yielded a relative cell viability of 97.7.
`CCCCNc1cc(C(=O)O)cc(S(N)(=O)=O)c1Oc1ccccc1` [Bumetanide] showed a relative cell viability of 102.
Molecule `CCCCC(=O)O[C@H]1CC[C@H]2[C@@H]3CCc4cc(O)ccc4[C@H]3CC[C@]12C` [Estradiol valerate] has a relative cell viability of 100.
In the case of `C[C@@](Cc1ccc(O)c(O)c1)(NN)C(=O)O` [Carbidopa], the relative cell viability is reported as 101.
`O=c1[nH]cc(F)c(=O)[nH]1` [Adrucil] gave a relative cell viability of 110.
`COc1ccccc1N1CCN(CC(O)COc2cccc3ccccc23)CC1` (centres undefined) [Naftopidil] showed a relative cell viability of 103.
In the case of `OC(CCN1CCCC1)(c1ccccc1)C1CCCCC1` (centres undefined) [Procyclidine HCl], the relative cell viability is reported as 93.1.
In the case of `COc1ccc2cc1Oc1ccc(cc1)C[C@H]1c3c(cc4c(c3Oc3cc5c(cc3OC)CCN(C)[C@@H]5C2)OCO4)CCN1C` [Cepharanthine], the relative cell viability is reported as 98.8.
Molecule `C=C1CC[C@H](O)C/C1=C/C=C1\CCC[C@]2(C)[C@@H]([C@H](C)/C=C/[C@H](C)C(C)C)CC[C@@H]12` [Vitamin D2] has a relative cell viability of 102.
Molecule `COc1cccc2c1C(=O)c1c(O)c3c(c(O)c1C2=O)C[C@@](O)(C(=O)CO)C[C@@H]3O[C@H]1C[C@H](N)[C@H](O)[C@H](C)O1` [Doxorubicin] has a relative cell viability of 63.3.
Molecule `CCOC(=O)c1c(C)n(C)c2ccc(O)cc12` [Mecarbinate] has a relative cell viability of 102.
Work on `O=C(c1ccc(OCCN2CCCCC2)cc1)c1c(-c2ccc(O)cc2)sc2cc(O)ccc12` [Evista] yielded a relative cell viability of 111.
In the case of `CC(=O)O[C@H]1CC[C@@]2(C)C(=CC[C@@H]3[C@@H]2CC[C@]2(C)C(c4cccnc4)=CC[C@@H]32)C1` [Abiraterone Acetate], the relative cell viability is reported as 104.
`CN(Cc1cc(Br)cc(Br)c1N)C1CCCCC1` [Bromhexine HCl] showed a relative cell viability of 97.5.
`C#CCN[C@@H]1CCc2ccccc21` [Rasagiline mesylate] showed a relative cell viability of 94.8.
